# Laboratory results published in PubChem BioAssay (Tox21).
# A number with no mark means an inactive call. Inconclusive results are not listed. Where a call stands in place of a potency, no number is given. Activity calls are given as the source filed them. Unless noted, calls follow the shape of the dose curve; as a rule, active = well fitted curve in the direction sought with a large enough effect in the repeat runs; inconclusive = weak or mixed curves; inactive = no such curve, though single readings can be large; an effect the other way counts as inactive or inconclusive.
# Legend:
# [1] = qHTS assay to identify small molecule agonists of H2AX (AID 1224845; active = well fitted activation curve with a large enough effect in the signal ratio in the repeat runs, not every such curve was filed as active; the % refers to the signal ratio)
# In short: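 Wild-type CHO-K1 cells plated overnight, then exposed 3 hr at 37C to compounds at 15 concentrations (0.76% DMSO). Lysed, then HTRF anti-pH2AX(S139)-cryptate/anti-H2AX-d2 detection after 24 hr at room temperature; emissions 665 and 620 nm.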
# [2] = qHTS assay to identify small molecule agonists of the hypoxia (HIF-1) signaling pathway (AID 1224846; active = well fitted activation curve with a large enough effect in the signal ratio in the repeat runs, not every such curve was filed as active; the % refers to the signal ratio)
# In short: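 Measured by blue/green FRET after loading CCF4-AM: beta-lactamase expressed from a hypoxia response element in ME-180 cells. Test agents were delivered in DMSO and left 17 hrs; cells had been plated 5 hrs earlier in low-serum (0.5% dialyzed FBS) medium.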
# [3] = qHTS assay to identify small molecule agonists of H2AX - cell viability counter screen (AID 1224847; calls by dose curve; also: nearly all actives have a fitted effect of over 30% in size; also: potency is read from the fitted curve at half-maximal effect)
# In short: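 Viability of CHO-K1 (wild type) cells after 3 hr compound exposure was measured by CellTiter-Glo luminescence.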
# [4] = qHTS assay to identify small molecule antagonists of the estrogen related receptor (ERR) signaling pathway from Tox21 library (AID 1224848); also: nearly all actives have a fitted effect of over 50% in size; also: potency is read from the fitted curve at half-maximal effect
# In short: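 Screening used an ERR reporter line supplied by NTP, exposed for 18 h at 37 C to library compounds delivered in DMSO. Signal was luciferase luminescence developed with ONE-Glo at room temperature for 30 min.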
# [5] = qHTS assay to identify small molecule agonists of the estrogen related receptor (ERR) signaling pathway from Tox21 library (AID 1224849; calls by dose curve; also: nearly all actives have a fitted effect of over 15% in size); conditions: ERR reporter cell line, ONE-Glo luciferase, 18 h; at 92.4 µM (top of the series) unless noted
# In short: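 We plated ERR reporter cells, waited 6 h, added compounds in DMSO by pin tool and incubated them 18 h at 37 C. ONE-Glo was then added and luminescence read after 30 min.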
# [6] = qHTS RealTime-Glo MT Cell Viability Assay in HepG2 cells - 24 hour (AID 1224867); also: nearly all actives have a fitted effect of over 50% in size
# In short: (§1)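 Cells + NanoLuc/prosubstrate dispensed (600 cells/well) → 5 h at 37 C/5% CO2 → compounds in DMSO transferred → 40 h incubation at 37 C, luminescence read at 0, 8, 16, 24, 32, 40 h.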
# [7] = qHTS RealTime-Glo MT Cell Viability Assay in HEK293 cells - 32 hour (AID 1224868); also: nearly all actives have a fitted effect of over 50% in size; also: potency is read from the fitted curve at half-maximal effect
# In short: (§2)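 Tox21 10K qHTS, HEK293, 600 cells/well, RealTime-Glo reagent co-dispensed with cells; 5 h preincubation, compound by pintool, 37 C, luminescence at 0–40 h.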
# [8] = A CellTox Green Cytotoxicity Assay to monitor cytotoxicity in HEK293 cells - 0 hour (AID 1224869); also: nearly all actives have a fitted effect of over 50% in size
# In short: (§3)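 Each value comes from one timepoint of a single continuous run in which HEK293 cells with CellTox Green were exposed to compound for up to 40 h at 37 C, dye fluorescence rising with cell death.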
# [9] = A CellTox Green Cytotoxicity Assay to monitor cytotoxicity in HEK293 cells - 40 hour (AID 1224871); also: nearly all actives have a fitted effect of over 45% in size; also: potency is read from the fitted curve at half-maximal effect
# In short: as §3
# [10] = qHTS RealTime-Glo MT Cell Viability Assay in HEK293 cells - 16 hour (AID 1224872); also: nearly all actives have a fitted effect of over 50% in size; also: potency is read from the fitted curve at half-maximal effect
# In short: as §2
# [11] = qHTS RealTime-Glo MT Cell Viability Assay in HepG2 cells - 8 hour (AID 1224873); also: nearly all actives have a fitted effect of over 55% in size
# In short: (§4)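 HepG2 cells mixed with RealTime-Glo MT reagents (NanoLuc plus cell-permeant prosubstrate) were seeded at 600 cells/well, incubated 5 h at 37 C/5% CO2, then pinned with compounds in DMSO; nonlytic luminescence tracked viability during 40 h treatment.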
# [12] = qHTS RealTime-Glo MT Cell Viability Assay in HEK293 cells - 40 hour (AID 1224874); conditions: RealTime-Glo luminescence; max response: stronger effect = lower value; also: nearly all actives have a fitted effect of over 50% in size; also: potency is read from the fitted curve at half-maximal effect
# In short: (§5)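 qHTS format; HEK293 cells with NanoLuc/prosubstrate reagent, 37 C/5% CO2 for 5 h pre-dosing; compounds 23 nL in DMSO; luminescence at each time point reflects viable cells.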
# [13] = A CellTox Green Cytotoxicity Assay to monitor cytotoxicity in HEK293 cells - 24 hour (AID 1224875); also: nearly all actives have a fitted effect of over 45% in size
# In short: as §3
# [14] = A CellTox Green Cytotoxicity Assay to monitor cytotoxicity in HepG2 cells - 16 hour (AID 1224876); also: nearly all actives have a fitted effect of over 45% in size
# In short: (§6)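 Continuous culture of HepG2 cells with a membrane-impermeant DNA dye; rising fluorescence marks dead cells. Compound exposure lasted up to 40 h at 37 C, with reads every 8 h from 0 h.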
# [15] = A CellTox Green Cytotoxicity Assay to monitor cytotoxicity in HepG2 cells - 24 hour (AID 1224878); also: nearly all actives have a fitted effect of over 45% in size
# In short: as §6
# [16] = A CellTox Green Cytotoxicity Assay to monitor cytotoxicity in HepG2 cells - 40 hour (AID 1224879); also: nearly all actives have a fitted effect of over 40% in size
# In short: as §6
# [17] = qHTS RealTime-Glo MT Cell Viability Assay in HEK293 cells - 0 hour (AID 1224880)
# In short: as §5
# [18] = A CellTox Green Cytotoxicity Assay to monitor cytotoxicity in HEK293 cells - 32 hour (AID 1224881); also: nearly all actives have a fitted effect of over 40% in size
# In short: as §3
# [19] = qHTS RealTime-Glo MT Cell Viability Assay in HepG2 cells - 40 hour (AID 1224870); also: nearly all actives have a fitted effect of over 50% in size
# In short: as §4
# [20] = qHTS RealTime-Glo MT Cell Viability Assay in HepG2 cells - 32 hour (AID 1224877); also: nearly all actives have a fitted effect of over 55% in size
# In short: as §1
smiles,measurement,setting,value
CCS(=O)(=O)c1cccnc1S(=O)(=O)NC(=O)Nc1nc(OC)cc(OC)n1,Potency,[1],inactive
same,outcome,[2],inactive
same,Potency,[3],inactive
same,Potency,[4],inactive
same,"activity change, positive = activation",[5],6.39%
same,Potency,[6],inactive
same,Potency,[7],inactive
same,Potency,[8],inactive
same,Potency,[9],inactive
same,Potency,[10],inactive
same,Potency,[11],inactive
same,max response,[12],6.92%
same,Potency,[13],inactive
same,Potency,[14],inactive
same,Potency,[15],inactive
same,Potency,[16],inactive
same,Potency,[17],inactive
same,Potency,[18],inactive
Oc1c(Cl)c(Cl)cc(Cl)c1Cl,Potency,[1],inactive
same,outcome,[2],inactive
same,Potency,[3],87.3 µM (active)
same,Potency,[4],37.5 µM (active)
same,"activity change, positive = activation",[5],-59.9%
same,Potency,[6],inactive
same,Potency,[7],47.6 µM (active)
same,Potency,[19],inactive
same,Potency,[9],42.5 µM (active)
same,Potency,[10],47.6 µM (active)
same,Potency,[11],inactive
same,Potency,[12],47.6 µM (active)
same,Potency,[14],inactive
same,Potency,[20],inactive
same,Potency,[15],inactive
same,Potency,[16],inactive
same,Potency,[17],inactive
CCOc1cc(C(C)(C)C)ccc1C1COC(c2c(F)cccc2F)=N1 (stereo not drawn),Potency,[1],inactive
same,outcome,[2],inactive
same,Potency,[3],30.7 µM (active)
same,Potency,[4],37.1 µM (active)
same,"activity change, positive = activation",[5],-39.5% [at 42.5 µM]
same,Potency,[6],inactive
same,Potency,[19],inactive
same,Potency,[9],inactive
same,Potency,[11],inactive
same,Potency,[13],inactive
same,Potency,[14],inactive
same,Potency,[15],inactive
same,Potency,[16],inactive
same,Potency,[17],inactive
same,Potency,[18],inactive
Cc1cc(C(F)(C(F)(F)F)C(F)(F)F)ccc1NC(=O)c1cccc(I)c1C(=O)NC(C)(C)CS(C)(=O)=O,Potency,[1],inactive
same,outcome,[2],inactive
same,Potency,[3],inactive
same,"activity change, positive = activation",[5],-22.4% [at 42.5 µM]
same,Potency,[6],inactive
same,Potency,[8],inactive
same,Potency,[19],inactive
same,Potency,[9],inactive
same,Potency,[10],inactive
same,Potency,[11],inactive
same,Potency,[13],inactive
same,Potency,[14],inactive
same,Potency,[16],inactive
same,Potency,[17],inactive
same,Potency,[18],inactive
Nc1ccc(Cl)cc1C(=O)c1ccccc1,Potency,[1],inactive
same,outcome,[2],inactive
same,Potency,[3],101 µM (active)
same,Potency,[4],inactive
same,"activity change, positive = activation",[5],3.06%
same,Potency,[6],inactive
same,Potency,[8],inactive
same,Potency,[19],inactive
same,Potency,[11],inactive
same,Potency,[14],inactive
same,Potency,[20],inactive
same,Potency,[16],inactive
same,Potency,[17],inactive
CC(C)CBr,Potency,[1],inactive
same,outcome,[2],inactive
same,Potency,[3],inactive
same,Potency,[4],inactive
same,"activity change, positive = activation",[5],2.25%
same,Potency,[6],inactive
same,Potency,[7],inactive
same,Potency,[8],inactive
same,Potency,[19],inactive
same,Potency,[9],inactive
same,Potency,[10],inactive
same,Potency,[11],inactive
same,Potency,[13],inactive
same,Potency,[14],inactive
same,Potency,[20],inactive
same,Potency,[15],inactive
same,Potency,[16],inactive
same,Potency,[17],inactive
same,Potency,[18],inactive
CN(C)C1CSSSC1,Potency,[1],inactive
same,outcome,[2],inactive
same,Potency,[3],inactive
same,Potency,[4],inactive
same,"activity change, positive = activation",[5],-13.3%
same,Potency,[6],inactive
same,Potency,[7],inactive
same,Potency,[8],inactive
same,Potency,[19],inactive
same,Potency,[9],inactive
same,Potency,[11],inactive
same,max response,[12],3.22%
same,Potency,[14],inactive
same,Potency,[15],inactive
same,Potency,[16],inactive
same,Potency,[17],inactive
same,Potency,[18],inactive
N#CCc1ccc(Cl)cc1,Potency,[1],inactive
same,outcome,[2],inactive
same,Potency,[3],inactive
same,Potency,[4],inactive
same,"activity change, positive = activation",[5],1.98%
same,Potency,[6],inactive
same,Potency,[7],inactive
same,Potency,[8],inactive
same,Potency,[9],inactive
same,Potency,[10],inactive
same,Potency,[11],inactive
same,max response,[12],1.31%
same,Potency,[14],inactive
same,Potency,[20],inactive
same,Potency,[15],inactive
same,Potency,[16],inactive
same,Potency,[17],inactive
same,Potency,[18],inactive
Clc1ccc(-c2ccccc2)cc1,Potency,[1],inactive
same,outcome,[2],inactive
same,Potency,[3],inactive
same,Potency,[4],inactive
same,"activity change, positive = activation",[5],3.89%
same,Potency,[6],inactive
same,Potency,[7],inactive
same,Potency,[19],inactive
same,Potency,[10],inactive
same,Potency,[11],inactive
same,max response,[12],-16.9%
same,Potency,[13],inactive
same,Potency,[14],inactive
same,Potency,[20],inactive
same,Potency,[16],inactive
same,Potency,[17],inactive
N#Cc1ccccc1Cl,Potency,[1],inactive
same,outcome,[2],inactive
same,Potency,[3],inactive
same,Potency,[4],inactive
same,"activity change, positive = activation",[5],1.91%
same,Potency,[6],inactive
same,Potency,[7],inactive
same,Potency,[8],inactive
same,Potency,[19],inactive
same,Potency,[10],inactive
same,Potency,[11],inactive
same,max response,[12],-1.15%
same,Potency,[13],inactive
same,Potency,[14],inactive
same,Potency,[15],inactive
same,Potency,[16],inactive
same,Potency,[17],inactive
same,Potency,[18],inactive
C=CCOC(N)=O,Potency,[1],inactive
same,outcome,[2],inactive
same,Potency,[3],inactive
same,Potency,[4],inactive
same,"activity change, positive = activation",[5],2.68%
same,Potency,[6],inactive
same,Potency,[7],inactive
same,Potency,[8],inactive
same,Potency,[19],inactive
same,Potency,[9],inactive
same,Potency,[10],inactive
same,Potency,[11],inactive
same,max response,[12],0.832%
same,Potency,[13],inactive
same,Potency,[14],inactive
same,Potency,[20],inactive
same,Potency,[15],inactive
same,Potency,[16],inactive
same,Potency,[17],inactive
same,Potency,[18],inactive
C[As+](C)(C)CC(=O)[O-],Potency,[1],inactive
same,outcome,[2],inactive
same,Potency,[3],inactive
same,Potency,[4],inactive
same,"activity change, positive = activation",[5],5.87%
same,Potency,[6],inactive
same,Potency,[7],inactive
same,Potency,[8],inactive
same,Potency,[19],inactive
same,Potency,[9],inactive
same,Potency,[10],inactive
same,Potency,[11],inactive
same,max response,[12],-9.67%
same,Potency,[13],inactive
same,Potency,[14],inactive
same,Potency,[20],inactive
same,Potency,[15],inactive
same,Potency,[16],inactive
same,Potency,[17],inactive
same,Potency,[18],inactive
Cl/C=C\CCl,Potency,[1],inactive
same,outcome,[2],inactive
same,Potency,[3],inactive
same,Potency,[4],inactive
same,"activity change, positive = activation",[5],3.81%
same,Potency,[6],inactive
same,Potency,[7],inactive
same,Potency,[8],inactive
same,Potency,[19],inactive
same,Potency,[9],inactive
same,Potency,[10],inactive
same,Potency,[11],inactive
same,max response,[12],11.8%
same,Potency,[14],inactive
same,Potency,[20],inactive
same,Potency,[15],inactive
same,Potency,[16],inactive
same,Potency,[17],inactive
same,Potency,[18],inactive
COP(=O)(CCC(=O)NCO)OC,Potency,[1],inactive
same,outcome,[2],inactive
same,Potency,[3],inactive
same,Potency,[4],inactive
same,"activity change, positive = activation",[5],3.27%
same,Potency,[6],inactive
same,Potency,[7],inactive
same,Potency,[8],inactive
same,Potency,[19],inactive
same,Potency,[9],inactive
same,Potency,[10],inactive
same,Potency,[11],inactive
same,max response,[12],14%
same,Potency,[14],inactive
same,Potency,[15],inactive
same,Potency,[16],inactive
same,Potency,[17],inactive
same,Potency,[18],inactive
